Holding throughout (conditions): modulator concentration 10 µM
Test [1] has as its system RAW-Dual (murine macrophage reporter line). The test is described as follows: NF-kB reporter (SEAP) activity fold change vs agonist alone; higher = enhanced NF-kB activity. The essentials:
(§1)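 Overnight stimulation with a PRR agonist followed pre-incubation for 1 hour at 37 °C with compound at 10 μM final. This was done in RAW-Dual murine macrophage reporter cells seeded at 50 000 per well in 384-well plates. NF-κB (SEAP, QUANTI-Blue absorbance at 620 nm) and IRF (Lucia luciferase, QUANTI-Luc luminescence) were read from the supernatant. Each reporter's fold change relative to the mean agonist-only control on the same plate was averaged over replicate plates.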

For test [2] the test system is unchanged. The test is described as follows: IRF reporter (Lucia luciferase) activity fold change vs agonist alone; higher = enhanced IRF activity. The procedure, abridged: as §1
Test [3] has the same test system. The test is described as follows: viability score (confluency relative to resting cells, overnight) (fraction); higher = more viable, active = viable (0.7 or more). The procedure, abridged: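 Confluency was the readout: RAW-Dual macrophages were imaged with IncuCyte after an overnight exposure to compound at 10 μM final. IncuCyte software produced two masks over all imaged wells. The viability score expresses confluency against resting cells, and both masks had to exceed 70% of resting cells for a compound to meet the cutoff.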

The mark [4] stands for this setting: agonist: CpG ODN 1826 0.5 ug/mL.

± gives the standard deviation.

For `Cc1cccc(-n2c(C)nc3ccccc3c2=O)n1`, the NF-kB reporter in test [1] (setting [4]) worked out at 0.88 ± 0.052; in test [1] (agonist: LPS 0.1 ug/mL) it was 0.827 ± 0.1; in test [1] (agonist: MPLA […]), 0.949 ± 0.039. For the same compound, the IRF reporter in test [2] (agonist: 3'3'-cGAMP 10 ug/mL) came out at 1.02 ± 0.041; in test [2] (agonist: LPS 0.1 ug/mL) it was 1.02 ± 0.054; in test [2] (agonist: MPLA […]) it was 0.935 ± 0.19. Further, the viability score in test [3] is 0.998 (active).

With `Cc1cc(C(C#N)c2ccc(Cl)cc2)c(Cl)cc1NC(=O)c1cc(I)cc(I)c1O` (configuration not stated), the values for the NF-kB reporter in test [1] (setting [4]), in test [1] (agonist: LPS 0.1 ug/mL) and in test [1] (agonist: MPLA […]) were 0.812 ± 0.14, 0.999 ± 0.15 and 0.834 ± 0.055, respectively. Further, the IRF reporter amounted to 0.731 ± 0.058 in test [2] (agonist: 3'3'-cGAMP 10 ug/mL), 1.3 ± 0.11 in test [2] (agonist: LPS 0.1 ug/mL) and 1.02 ± 0.085 in test [2] (agonist: MPLA […]). In addition, the viability score in test [3] is 0.389 (inactive).

On to `Clc1cccc(CNCCc2c[nH]c3ccccc23)c1`, for which the NF-kB reporter in test [1] (setting [4]) is 0.317 ± 0.028; in test [1] (agonist: LPS 0.1 ug/mL), 0.978 ± 0.11; in test [1] (agonist: MPLA […]), 0.992 ± 0.099. For the same compound, the IRF reporter in test [2] (agonist: 3'3'-cGAMP 10 ug/mL) was 1.13 ± 0.028; in test [2] (agonist: LPS 0.1 ug/mL), 2.3 ± 0.24; in test [2] (agonist: MPLA […]) it was 1.7 ± 0.26. In test [3], the viability score was 0.258 (inactive).

Turning to `CCC1(C)CC(=O)NC(=O)C1`, the NF-kB reporter in test [1] (setting [4]) came out at 0.907 ± 0.15; in test [1] (agonist: LPS 0.1 ug/mL) it was 0.842 ± 0.14; in test [1] (agonist: MPLA […]), 0.941 ± 0.054. Further, the IRF reporter in test [2] (agonist: 3'3'-cGAMP 10 ug/mL) turned out to be 0.899 ± 0.073; in test [2] (agonist: LPS 0.1 ug/mL), 1.02 ± 0.11; in test [2] (agonist: MPLA […]) it was 1.11 ± 0.16. Further, the viability score in test [3] is 0.985 (active).

In the case of `COc1ccc(CCNCc2ccc3ccccc3c2)cc1`, the NF-kB reporter in test [1] (setting [4]) turned out to be 0.853 ± 0.068; in test [1] (agonist: LPS 0.1 ug/mL) it was 0.755 ± 0.051; in test [1] (agonist: MPLA […]) it was 1.65 ± 0.11. The values for the IRF reporter in test [2] (agonist: 3'3'-cGAMP 10 ug/mL), in test [2] (agonist: LPS 0.1 ug/mL) and in test [2] (agonist: MPLA […]) were 0.88 ± 0.06, 0.98 ± 0.13 and 2.58 ± 0.29, respectively. Further, in test [3], the viability score is 0.123 (inactive).

`O=c1[nH]c2ccccc2n1CCCN1CCC(n2c(=O)[nH]c3cc(Cl)ccc32)CC1`: the figures for the NF-kB reporter in test [1] (setting [4]), in test [1] (agonist: LPS 0.1 ug/mL) and in test [1] (agonist: MPLA […]) were 0.114 ± 0.018, 1.14 ± 0.082 and 0.973 ± 0.074, respectively. Also, the values for the IRF reporter in test [2] (agonist: 3'3'-cGAMP 10 ug/mL), in test [2] (agonist: LPS 0.1 ug/mL) and in test [2] (agonist: MPLA […]) were 0.865 ± 0.026, 1.31 ± 0.14 and 1.12 ± 0.092, respectively. The viability score in test [3] was 0.981 (active).

Take `CCC1(c2cccc(O)c2)CCCCN(C)C1.Cl` (configuration not stated): the NF-kB reporter was found to be 0.894 ± 0.13 in test [1] (setting [4]), 0.99 ± 0.054 in test [1] (agonist: LPS 0.1 ug/mL) and 1 ± 0.047 in test [1] (agonist: MPLA […]). Further, the figures for the IRF reporter in test [2] (agonist: 3'3'-cGAMP 10 ug/mL), in test [2] (agonist: LPS 0.1 ug/mL) and in test [2] (agonist: MPLA […]) were 1.08 ± 0.088, 0.963 ± 0.043 and 0.948 ± 0.21, respectively. Also, the viability score in test [3] is 1.01 (active).

With `O=C1NC(=O)N(c2ccccc2F)C(=O)C1=Cc1cc(Cl)ccc1OCc1ccc([N+](=O)[O-])cc1`, the NF-kB reporter worked out at 0.892 ± 0.071 in test [1] (setting [4]), 1.05 ± 0.078 in test [1] (agonist: LPS 0.1 ug/mL) and 0.744 ± 0.045 in test [1] (agonist: MPLA […]). The IRF reporter in test [2] (agonist: 3'3'-cGAMP 10 ug/mL) came out at 0.741 ± 0.018; in test [2] (agonist: LPS 0.1 ug/mL) it was 0.972 ± 0.087; in test [2] (agonist: MPLA […]), 0.855 ± 0.16. In test [3], the viability score was 1.01 (active).

Regarding `CC12CCC3C(CCC4CC(=O)CCC43C)C1CCC2=O` (configuration not stated), the NF-kB reporter is 1.29 ± 0.32 in test [1] (setting [4]), 1.03 ± 0.058 in test [1] (agonist: LPS 0.1 ug/mL) and 0.933 ± 0.075 in test [1] (agonist: MPLA […]). The IRF reporter was 1.04 ± 0.044 in test [2] (agonist: 3'3'-cGAMP 10 ug/mL), 1.23 ± 0.18 in test [2] (agonist: LPS 0.1 ug/mL) and 1.23 ± 0.17 in test [2] (agonist: MPLA […]). In addition, the viability score in test [3] is 0.997 (active).

`O=C1NC(=O)C(=Cc2cc(Br)ccc2OCc2ccc(Cl)cc2Cl)C(=O)N1`: the NF-kB reporter is 0.887 ± 0.05 in test [1] (setting [4]), 0.945 ± 0.071 in test [1] (agonist: LPS 0.1 ug/mL) and 0.794 ± 0.058 in test [1] (agonist: MPLA […]). Also, the values for the IRF reporter in test [2] (agonist: 3'3'-cGAMP 10 ug/mL), in test [2] (agonist: LPS 0.1 ug/mL) and in test [2] (agonist: MPLA […]) were 0.949 ± 0.033, 0.751 ± 0.11 and 0.822 ± 0.16, respectively. Further, the viability score in test [3] is 0.991 (active).

Take `CC(=O)C1CCC2C3CCC4CC(O)CCC4(C)C3CCC12C` (configuration not stated): the NF-kB reporter is 1.17 ± 0.28 in test [1] (setting [4]), 1.16 ± 0.097 in test [1] (agonist: LPS 0.1 ug/mL) and 1.02 ± 0.079 in test [1] (agonist: MPLA […]). The IRF reporter was 0.858 ± 0.034 in test [2] (agonist: 3'3'-cGAMP 10 ug/mL), 1.2 ± 0.19 in test [2] (agonist: LPS 0.1 ug/mL) and 1.38 ± 0.13 in test [2] (agonist: MPLA […]). In addition, the viability score in test [3] is 0.985 (active).

`COc1cc2c(cc1OC)C1CC(=O)C(CC(C)C)CN1CC2` (configuration not stated): the NF-kB reporter came to 1.09 ± 0.093 in test [1] (setting [4]), 1.04 ± 0.076 in test [1] (agonist: LPS 0.1 ug/mL) and 0.986 ± 0.045 in test [1] (agonist: MPLA […]). Moreover, the IRF reporter came to 0.983 ± 0.065 in test [2] (agonist: 3'3'-cGAMP 10 ug/mL), 0.933 ± 0.047 in test [2] (agonist: LPS 0.1 ug/mL) and 0.904 ± 0.073 in test [2] (agonist: MPLA […]). Also, the viability score in test [3] was 0.992 (active).

Take `O=C(O)CC[N+](=O)[O-]`: the NF-kB reporter was found to be 0.87 ± 0.22 in test [1] (setting [4]), 0.979 ± 0.066 in test [1] (agonist: LPS 0.1 ug/mL) and 0.974 ± 0.063 in test [1] (agonist: MPLA […]). For the same compound, the IRF reporter was 0.912 ± 0.086 in test [2] (agonist: 3'3'-cGAMP 10 ug/mL), 0.96 ± 0.23 in test [2] (agonist: LPS 0.1 ug/mL) and 0.933 ± 0.12 in test [2] (agonist: MPLA […]). For the same compound, the viability score in test [3] was 1 (active).

Take `CCC1(c2ccccc2)C(=O)N(Cc2ccccc2)C(=O)N(Cc2ccccc2)C1=O`: the NF-kB reporter came out at 0.516 ± 0.03 in test [1] (setting [4]), 1.08 ± 0.1 in test [1] (agonist: LPS 0.1 ug/mL) and 0.967 ± 0.056 in test [1] (agonist: MPLA […]). For the same compound, the IRF reporter in test [2] (agonist: 3'3'-cGAMP 10 ug/mL) was determined as 1.17 ± 0.093; in test [2] (agonist: LPS 0.1 ug/mL), 1.25 ± 0.14; in test [2] (agonist: MPLA […]), 1.18 ± 0.11. The viability score in test [3] is 1.01 (active).

With `CCNc1nc(Cl)nc(NC(C)C)n1`, the NF-kB reporter in test [1] (setting [4]) came to 1.25 ± 0.097; in test [1] (agonist: LPS 0.1 ug/mL), 0.873 ± 0.082; in test [1] (agonist: MPLA […]), 1.01 ± 0.094. Besides, the IRF reporter in test [2] (agonist: 3'3'-cGAMP 10 ug/mL) was determined as 1.01 ± 0.032; in test [2] (agonist: LPS 0.1 ug/mL), 1.33 ± 0.21; in test [2] (agonist: MPLA […]), 1.49 ± 0.25. The viability score in test [3] is 1.03 (active).

`CCCC(=O)c1ccc(N2CCNCC2)c(F)c1`: the NF-kB reporter in test [1] (setting [4]) came to 0.404 ± 0.023; in test [1] (agonist: LPS 0.1 ug/mL), 1.12 ± 0.069; in test [1] (agonist: MPLA […]), 0.961 ± 0.082. The IRF reporter is 0.861 ± 0.043 in test [2] (agonist: 3'3'-cGAMP 10 ug/mL), 1.4 ± 0.14 in test [2] (agonist: LPS 0.1 ug/mL) and 1.66 ± 0.18 in test [2] (agonist: MPLA […]). The viability score in test [3] is 0.951 (active).

The record behind these values is the supplement of paper PMC10646978.
